Usually AC50 stands for the midpoint of the concentration-response curve, whichever way the signal moves.

Several values for one entry are separate records, joined by “and”; a condition that tells them apart may be missing. Identical values can stand only once. Some structures have more than one record in an assay (separate samples or runs), and their calls can disagree. Activity calls are given as the source filed them. How the source made its calls: active means hit-call score of the fitted dose curve at least 0.9, where 1 is the maximum; inactive means score below 0.9.

39 compounds from PubChem BioAssay (EPA / NIEHS) can be followed below.

The test in a line: ATG_AP_1_CIS: Attagene CIS-FACTORIAL HepG2 Assay for human Activator Protein 1 (AP-1) (AID 2282931). The note with it: HepG2 Attagene cis-factorial AP-1 reporter mRNA; actives raise or lower the signal. The method, then:
ATG_CIS is a cell-based, multiplexed-readout assay that uses HepG2, a human liver cell line, with measurements taken at 24 hours after chemical dosing in a 24-well plate.ATG_AP_1_CIS is one of 52 assay component(s) measured or calculated from the ATG_CIS assay. It is designed to make measurements of mRNA induction, a form of inducible reporter, as detected with fluorescence intensity signals by Reverse transcription polymerase chain reaction (RT-PCR) and Capillary electrophoresis technology.Data from the assay component ATG_AP_1_CIS was analyzed into 1 assay endpoint. This assay endpoint, ATG_AP_1_CIS, was analyzed with bidirectional fitting relative to DMSO as the negative control and baseline of activity. Using a type of inducible reporter, measures of mRNA for gain or loss-of-signal activity can be used to understand the reporter gene at the transcription factor-level as they relate to the gene FOS and JUN. Furthermore, this assay endpoint can be referred to as a primary readout, because this assay has produced multiple assay endpoints where this one serves a reporter gene function. To generalize the intended target to other relatable targets, this assay endpoint is annotated to the dna binding intended target family, where the subfamily is basic leucine zipper.
Human liver HepG2 cells are transiently transfected with multiple reporter transcription units (MRTUs) in 6-well plates using FuGene 6 reagent (Roche; 3 ml FuGene/1 mg DNA). The MRTU constructs are regulated by a cis-regulating element (promoter). […] A major difference between the CIS and TRANS system is that in CIS activities of endogenous TFs are measured, whereas the TRANS assay evaluates changes in activities of exogenous, chimeric NR-Gal4 proteins. […] At the end of 24 hour incubation, total RNA was isolated using TriZol reagent (Invitrogen). The isolated RNA is then reverse-transcribed using oligo(dT) primer and Mo-MLV reverse transcriptase (Invitrogen) with DNAse I (Ambion) treatment for 30 min. The one-tenth of the produced cDNA was amplified by PCR using Taq DNA polymerase (Invitrogen) and two reporter sequence-specific primers. The PCR products were fluorescently labeled by primer extension with 6-arboxyfluorescein (6-FAM) 5'-labeled reporter sequence-specific primer (2 min at 95 C, 20 s at 68 C and 10 min at 72 C) and these products were digested with 5U of HpaI (New England Biolabs) for 2h at 37 C. The fragments were purified using Qiaquick PCR columns (Qiagen), analyzed on an ABI 3130xL genetic analyzer (Applied Biosystems) with peak positions identified by using a set of X-rhodamine (ROX)-labeled MapMarker1000 molecular weight standards (BioVentures). The raw capillary electrophoresis data was processed using Attagraph software (Attagene).
For `[Cl-].[Cl-].[Hg+2]`, the call was inactive.

Regarding `CCCCCCCCOC(=O)c1ccc(C(=O)OCCCCCCCC)c(C(=O)OCCCCCCCC)c1`, the compound was called inactive.

For the compound `Brc1ccc(Oc2ccccc2)cc1`, the compound was classed as inactive.

On to `Nc1ccc(Cl)cc1N`, for which the AC50 is 9.15 µM (active).

For the compound `Clc1ccccc1Cl`, the compound was classed as inactive.

Regarding `Cc1ccc([N+](=O)[O-])cc1`, the result was inactive.

As to `c1ccc2c(c1)-c1cccc3cccc-2c13`, the compound was called inactive.

As for `CN(C)[C@@H]1C(=O)C(C(N)=O)=C(O)[C@@]2(O)C(=O)C3=C(O)c4c(O)cccc4[C@@](C)(O)[C@H]3C[C@@H]12`, the compound was classed as inactive.

Turning to `c1ccc(C2CO2)cc1` (stereo not given), the result was inactive.

Consider `CC(C)COC(=O)c1ccccc1C(=O)OCC(C)C`, for which the AC50 is 70.3 µM (active).

With `CCCCCCCCn1sccc1=O`, the call was inactive.

Consider `C[C@]12C=CC3=C4CCC(=O)C=C4CC[C@H]3[C@@H]1CC[C@@H]2O`, for which the compound was called inactive.

With `CNC(=O)Oc1cccc2c1OC(C)(C)C2`, the outcome was inactive.

In the case of `O=C(Oc1ccc(Br)cc1)N1CCN2CCC1CC2`, the compound was called inactive.

As for `CO[C@@H]1[C@H](OC(=O)NC(=O)CCl)CC[C@]2(CO2)[C@H]1[C@@]1(C)O[C@@H]1CC=C(C)C`, the result was inactive.

In the case of `O=Cc1ccco1`, the outcome was inactive.

Consider `CS(=O)(=O)NC(=O)c1cc(Oc2ccc(C(F)(F)F)cc2Cl)ccc1[N+](=O)[O-]`, for which the result was inactive.

In the case of `CCOc1cccc(C2(N3CCN(c4ccccc4)CC3)CCC(C)CC2)c1` (stereo not given), the outcome was inactive.

Regarding `O=[N+]([O-])c1ccc(Oc2ccc(Cl)cc2Cl)cc1`, the outcome was inactive.

As to `CCCCC(CC)COC(=O)c1ccc(C(=O)OCC(CC)CCCC)c(C(=O)OCC(CC)CCCC)c1` (stereo not given), the call was inactive.

Consider `CC(C)N(Cc1ccccc1)C(=O)C(C)(C)C`, for which the compound was classed as inactive.

On to `Oc1ccccc1Cl`, for which the outcome was inactive.

`OCCCBr`: the outcome was inactive.

Regarding `C[N+](C)(C)CC1CO1` (stereo not given), the compound was called inactive.

`Cc1cc(N=Nc2ccccc2C)ccc1N`: the call was inactive.

Turning to `O=[N+]([O-])C(Br)(CO)CO`, the AC50 is 25.2 µM (active).

With `Nc1ccc([N+](=O)[O-])cc1`, the outcome was inactive.

Consider `CC(C)(C)C(O)(CCc1ccc(Cl)cc1)Cn1cncn1` (stereo not given), for which the AC50 was 140 µM (active).

For `CN(C)c1ccc(C(=O)c2ccc(N(C)C)cc2)cc1`, the compound was called inactive.

With `c1ccc(NNc2ccccc2)cc1`, the outcome was inactive.

Consider `C1=Cc2cccc3cccc1c23`, for which the compound was classed as inactive.

As for `Clc1ccc(C(c2ccc(Cl)cc2)C(Cl)Cl)cc1`, the AC50 was 50.9 µM (active).

For `C=CCc1ccc2c(c1)OCO2`, the result was inactive.

As for `CCNS(=O)(=O)C(F)(F)C(F)(F)C(F)(F)C(F)(F)C(F)(F)C(F)(F)C(F)(F)C(F)(F)F`, the outcome was inactive; the AC50 is 29.9 µM (active) and 75.2 µM (active).

Turning to `CC(O)CCO` (stereo not given), the compound was classed as inactive.

On to `COC(=O)c1ccccc1N`, for which the compound was classed as inactive.

With `O=C(Nc1ccccc1)c1ccccc1I`, the compound was classed as inactive.

Consider `Cn1cc(-c2ccccc2)c(=O)c(-c2cccc(C(F)(F)F)c2)c1`, for which the compound was called inactive.

Turning to `COc1cc(C=O)cc2c1[C@H](COC(N)=O)[C@]1(OC(C)=O)ON2C[C@H]2[C@@H]1N2C(C)=O`, the AC50 is 61.4 µM (active).
